NPSR antagonist: blocks cAMP signaling of the human neuropeptide S receptor; Q6W5P4; Potency, µM (titrated, usually from 38.3 µM), without a hit: at the top dose activity change, negative = inhibition, hits mostly inhibitors; 1% of 220,000 active; AID 1461; CHO-NPSR cells, cAMP TR-FRET, antagonist mode; further: potency means the concentration at half of the fitted maximal effect; on the % scale 0 is the no-effect control and ±100 the full control effect; nearly all actives have a fitted effect of over 50% in size
Giardia killer: Giardia lamblia killing; AID 540267; 0.15% of 340,000 active; activity change, % at 7.66 µM, hits read low; Giardia lamblia trophozoite viability; in the data active means activity change below about -80%; inconclusive means between about -30% and that limit;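 further: parasites exposed to compound for two days anaerobically before the ATP read; on the % scale 0 is the no-effect control and ±100 the full control effect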
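Luminescence from cellular ATP indicates surviving trophozoites (100 cells/well) following 48 hrs anaerobic compound treatment at 37 deg C; signal develops 15-30 min at room temperature.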
BRCA1 expr up: BRCA1 expression activation; MCF7-BRCA1-FFLuc reporter, luminescence, 48 h; response scale: scaled: vehicle 0%, 10 µM genistein 100%; Potency, µM (titrated, usually from 46.1 µM), for the others: at the highest dose activation, most hits filed as activators; 1.1% of 380,000 active; further: potency means the concentration at half of the fitted maximal effect; nearly all actives have a fitted effect of over 80% in size
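Luminescence from a BRCA1-driven firefly luciferase in MCF7 cells was the read-out, taken 15 min after substrate addition following 48 h compound exposure at 37 °C. Data were normalized to a 10 microM genistein control and DMSO vehicle.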
RXFP1 antag: blocks the human relaxin receptor RXFP1; AID 1259400; Q9HBX9; activity change, negative = inhibition, % at 57.5 µM; HEK293-RXFP1, relaxin-stimulated cAMP HTRF, 30 min; active compounds read low; 0.59% of 350,000 active;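 active means activity change of -60% or lower, but not beyond a set lower limit; inconclusive means change between -60% and -40%, or beyond the set limit; inactive means change above -40%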; further: on the % scale 0 is the no-effect control and ±100 the full control effect
Target sequence (Q9HBX9 whole entry, looked up): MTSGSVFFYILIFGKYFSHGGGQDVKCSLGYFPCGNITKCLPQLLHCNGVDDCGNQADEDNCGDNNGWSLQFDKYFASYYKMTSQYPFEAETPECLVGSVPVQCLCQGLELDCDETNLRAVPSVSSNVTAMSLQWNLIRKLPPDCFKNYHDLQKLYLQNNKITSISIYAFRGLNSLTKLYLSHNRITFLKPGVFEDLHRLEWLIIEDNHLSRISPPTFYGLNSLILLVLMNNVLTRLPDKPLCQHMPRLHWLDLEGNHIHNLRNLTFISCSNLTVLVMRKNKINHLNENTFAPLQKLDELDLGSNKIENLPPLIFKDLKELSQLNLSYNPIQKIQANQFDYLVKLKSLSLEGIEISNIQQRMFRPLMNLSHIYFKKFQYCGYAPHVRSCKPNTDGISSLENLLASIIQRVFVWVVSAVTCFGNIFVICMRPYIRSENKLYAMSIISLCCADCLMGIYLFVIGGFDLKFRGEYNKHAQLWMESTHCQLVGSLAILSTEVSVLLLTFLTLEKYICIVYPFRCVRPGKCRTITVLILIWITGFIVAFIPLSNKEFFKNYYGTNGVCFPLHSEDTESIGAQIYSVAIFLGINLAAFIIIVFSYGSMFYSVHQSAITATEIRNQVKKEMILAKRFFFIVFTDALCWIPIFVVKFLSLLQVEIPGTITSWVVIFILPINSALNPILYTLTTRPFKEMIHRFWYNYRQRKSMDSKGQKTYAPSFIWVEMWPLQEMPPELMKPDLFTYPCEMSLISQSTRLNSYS
RXFP1 agonist: agonists of human relaxin receptor RXFP1; AID 2676; 0.3% of 370,000 active; Potency, µM (series often up to 57.5 µM), inactives show at the top dose activation, hits mostly activators; HEK293T-RXFP1 cAMP TR-FRET, 30 min; response scale: percent of porcine relaxin response, buffer zero; further: potency means the concentration at half of the fitted maximal effect; on the % scale 0 is the no-effect control and ±100 the full control effect; nearly all actives have a fitted effect of over 60% in size
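cAMP rise read by TR-FRET after 30 min, 37C compound exposure (up to 58 uM) in RXFP1-transfected HEK293 cells with Ro 20174 present. EC50 from Hill-equation fits, with 29 nM porcine relaxin as 100% and buffer as basal.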
IL2 activator: IL-2 activation. IL-2 activation reporter assay, cell-based qHTS; stimulated with anti-CD3/CD4/CD28 beads; in transgenic mouse T cells. activation, % (series mostly up to about 46 µM). 0.065% of 360,000 active. AID 652025; in the data active means activation above about 50%; inconclusive means mostly about 30% to 49%; further: 0% is about no effect
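Readout: EGFP and DsRed signals by fluorescent plate cytometry. Unstimulated transgenic mouse T cells received compound 60 min before antibody-bead stimulation, then incubated 18 h at 37 degrees C.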
Starred values were filed as active, the others as inactive; ? = inconclusive; nt = no result shown; ! = a repeat was not active; [ ] = remark or other dose. An excerpt weighted towards active compounds, which were near 1.9% of everything screened. Unless noted, the call rests on the fitted dose curve; in most records, active means well fitted curve in the direction sought with a large enough effect; inconclusive means small, poorly fitted or top-dose-only effect, or another doubt; inactive means no such curve, though single readings can be large; an effect the other way counts as inactive or inconclusive.

SMILES	NPSR antagonist	Giardia killer	BRCA1 expr up	RXFP1 antag	RXFP1 agonist	IL2 activator
Cc1cccc(-c2nnc(-c3cccc(NC(=O)Cc4cccs4)c3)o2)c1	?	-6	13µM*	-19	-1%	-1
O=C(Cn1ncc2c3ccccc3n(Cc3cccc(Cl)c3)c2c1=O)Nc1ccc(F)cc1F	nt	nt	nt	2	0%	nt
CCOC(=O)c1ccc(NC(=O)C2CCCN(c3cnccn3)C2)cc1 (stereo not given)	nt	27	80%	-61*!	-2%	-1
Nc1nonc1-n1nnc(C(=O)N/N=C/c2ccc(OCc3cccc(Cl)c3)cc2)c1CN1CCCCC1	nt	2	2.5µM*	0	0%	-2
Cn1c(SCc2ccc(F)cc2)nnc1-c1cccs1	-4%[46.1 µM]	-3	4.5µM*	11	0%	-2
C(=C\c1ccccc1)/CN1CCN(C(c2ccccc2)c2ccccc2)CC1	13µM*!	3	-7%	-40	1%	0
CCC(=O)Nc1ccc2c(c1)ncn2-c1ccc(C)cc1	-11%	0	2µM*	-8	2%	1
Brc1ccc(N=Nc2ccc3ccccc3n2)cc1	35%	-81*	8%	-23	-2%	5
COc1ccc(CNc2ncccc2[N+](=O)[O-])cc1	nt	9	?	-7	0%	2
COc1ccc(CCn2c(=N)c(S(=O)(=O)c3ccc(C)cc3)cc3c(=O)n4ccccc4nc32)cc1	nt	7	-9%	0	1%	61*
O=C(O)c1cccc(NC(=S)NC(=O)c2ccc(-c3ccc(Cl)cc3)o2)c1	-43%	4	11µM*	-9	17%	0
C/C(N)=C(/C#N)C(=O)COC(=O)c1cc(C)n(-c2ccc(F)cc2)c1C	-13%[46.1 µM]	20	8.9µM*	-9	0%	0
CCc1ccc(/C=C2/Sc3ccccc3N(CC(=O)NCCCN3CCOCC3)C2=O)cc1	nt	2	3%	-10	0%	5
COc1ccc(NC(=O)/C=C/c2ccccc2)cn1	6%	-4	8.9µM*	-13	0%	-1
COc1ccc(C(=O)OCC(=O)c2ccc[nH]2)c(OC)c1	nt	-3	8.9µM*	5	nt	0
COc1ccc(C2Nc3ccccc3C(=O)N2Cc2ccccc2)cc1COc1ccccc1F (stereo not given)	nt	6	0%	nt	nt	nt
COc1ccc(NC(=O)CC2C(=O)N(C)C(=S)N2CCc2ccc(F)cc2)cc1 (stereo not given)	56%	-4	-62%	-27	0%	-1
O=C(Nc1cccc(-c2nc3ccccc3o2)c1)C(F)(F)F	nt	nt	nt	-30	-1%	nt
COc1cc(/C=C(/C#N)C(=O)Nc2ccccc2)ccc1OCc1ccc(C(=O)O)cc1	-38%	-5	81%	4	-1%	-2
OCCc1ccc(O)c(-n2nc3ccccc3n2)c1	nt	10	11µM*	-9	3%	1
COC(=O)C1=C[C@@H](C(=O)OC)C2C3=C(C(=O)[C@@]2(C)NC(=O)c2ccccc2)[C@H](C)[C@@H]2C(=O)N(C)C(=O)[C@@H]2[C@@H]3C1 (stereo not given in full)	nt	-4	nt	nt	nt	nt
CC1(c2nnc(-c3cccc(Cl)c3)o2)CC(c2ccc(F)cc2)=NO1 (stereo not given)	nt	-1	11µM*	nt	nt	0
COc1ccc(C2Nc3ccccc3C(=O)N2c2ccc(Cl)cc2)cc1COc1ccc(NC(C)=O)cc1 (stereo not given)	nt	5	?	nt	nt	nt
CCCCn1c(/N=C/c2ccccc2NS(=O)(=O)c2ccc(C)cc2)nc2ccccc21	-11%	3	-81%	nt	-1%	-5
COc1ccc(CN2C(=O)/C(=C/c3ccc(-c4ccc(Cl)c(C(=O)O)c4)o3)SC2=S)cc1	6.3µM*	nt	nt	nt	0%	nt
SMILES	NPSR antagonist	Giardia killer	BRCA1 expr up	RXFP1 antag	RXFP1 agonist	IL2 activator
COc1ccccc1-c1cc(C(F)(F)F)nc(S(=O)(=O)CCCC(=O)NC(C)C)n1	?	9	-100%	16	7%	-3
CCOC(=O)CC(NC(=O)CCc1c(C)nc2nc(C)nn2c1C)c1ccc(OC(C)C)cc1 (stereo not given)	22%	5	-7%	-6	18µM*	-2
CC1CC(C)CN(C(=O)COC(=O)c2c[nH]c3ccccc23)C1 (stereo not given)	nt	-8	-28%	3	3%	0
COc1cc(-c2cc(OC)c3c(C)oc(C)c3c(=O)c2)ccc1OC(=O)c1ccccc1Cl	nt	nt	nt	?	3%	nt
C=C1C=C(C(F)F)n2ncc(C(=O)NC(C)CC)c2N1 (stereo not given)	nt	nt	-7%	nt	nt	nt
Cc1ccc(-n2nnnc2SCC(=O)NC(=O)Nc2ccc3c(c2)OCCO3)cc1	-22%[46.1 µM]	7	?	-16	1%	1
C=C(C)COc1ccc(-c2[nH]ncc2-c2ccc(OC)c(OC)c2)c(O)c1	-14%[46.1 µM]	14	-79%	-78*	2%	-1
O=C(Nc1ccc(Cl)cc1)N1CCN(c2ccccc2)CC1	-1%	-14	31%	-2	0%	1
Cc1nc2sc(C(N)=O)c(N)c2c(C)c1CC(=O)c1ccccc1	-3%	-26	11µM*	?	4%	-1
CC(C)(C)CC(=O)Nc1ccc(Nc2ccccc2)cc1	-16%[46.1 µM]	3	6.3µM*	-10	1%	-1
COc1cccc(-c2nnc(-c3ccc4ccccc4c3)o2)c1	nt	-18	?	-2	nt	-1
N#CC1=C2C=Cc3ccccc3N2CCCC1=O	2%[46.1 µM]	-3	2.5µM*	3	-1%	0
Cc1cc(C)c(NC(=O)c2sc3nc(C)cc(C)c3c2N)c(C)c1	nt	nt	-38%	nt	7%	nt
Cc1nc(-n2nc(C)c(Cc3ccccc3Cl)c2C)sc1C(=O)N1CCCCC1C (stereo not given)	nt	nt	nt	-8	4%	nt
COc1ccccc1N=c1oc2cc(O)ccc2cc1C(=O)NCC1CCCO1 (stereo not given)	?	-1	-13%	12	9%	-1
Cc1ccc(C(=O)NCCSC(C)(C)C)cc1	-2%[46.1 µM]	8	31%	-9	0%	-1
Cc1ccc(NC(NC(=O)OCCn2c([N+](=O)[O-])cnc2C)C(Cl)(Cl)Cl)cc1 (stereo not given)	-6%	nt	nt	nt	-2%	nt
O=C1/C(=C/c2ccncc2)SC(=S)N1Cc1ccccc1	1%[7.67 µM]	-4	-93%	-99*	-1%	-7
COc1ccc(-c2n(Cc3ccccc3)c3ccccc3[n+]2Cc2ccccc2)cc1	10µM*	-10	-58%	?	1%	-2
CCN(CC)CCOC(=O)c1ccc(N/C=C(/C#N)c2nc(-c3ccc4c(c3)OCO4)cs2)cc1	5%	-103*	-30%	-8	0%	0
N#C/C(=C\c1ccc(C(=O)O)cc1)c1nc2sc3c(c2c(=O)[nH]1)CCCC3	11%	7	11%	13	5%	301*
CCN(CC)S(=O)(=O)c1ccc(NC(=O)Nc2cccc(C(F)(F)F)c2)cc1	16µM*	15	-78%	-32	-1%	5
CCOC(=O)c1ccc(NC(=O)Nc2cccc(C)n2)cc1	-27%	2	-3%	-2	1%	0
N#C/C(=C/c1ccccc1)C(=O)NCc1ccccc1	0%	8	-8%	-26	1%	0
CCn1c(=O)c2sccc2n2c(CCCC(=O)Nc3ccc(Oc4ccccc4)cc3)nnc12	nt	nt	nt	-3	3%	nt
O=C1c2ccccc2S(=O)(=O)N1CC1CC(c2ccccc2Cl)=NO1 (stereo not given)	-14%	1	5µM*	-2	2%	-1

Bioassay records (PubChem BioAssay)
